In the library only some 11% were active in any assay of this set; here they are far more common.
Pf growth 96h: Primary qHTS for delayed death inhibitors of the malarial parasite plastid, 96 hour incubation; 6.9% of 320,000 active; Potency, µM (top dose mostly 28.7 µM), usual class: inhibitors; AID 504834, 2011; P. falciparum luciferase reporter growth, 96 h
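Cell-based qHTS: luciferase-tagged P. falciparum in erythrocytes (2% hematocrit, 0.05% parasitemia final) incubated with compounds for 96 hours, 37 C, 5% CO2; luciferase detection reagent then added and luminescence measured.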
NS1 function inh: qHTS Assay for Inhibitors of Influenza NS1 Protein Function; Potency, µM (highest dose often 46.1 µM); 0.4% of 270,000 active; AID 2326, 2010; calls by dose curve; note: actives are rising curves; nearly all actives have a fitted effect of over 50% in size
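In this qHTS, NS1 from influenza A is expressed in budding yeast, where it slows growth. Cells are switched from glucose to 2% galactose medium (pH 6.0, -URA), treated with compound, and growth recovery is read at OD600.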
HCV inh: qHTS Assay for Inhibitors of Hepatitis C Virus (HCV); Huh7.5.1 HCVcc-Cre infection, luciferase reporter, 44 h; Potency, µM (highest dose often 41.8 µM), actives largely listed as inhibitors; 3.4% of 340,000 active; AID 651820, 2012
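Reporter virus HCVcc-Cre (~0.5 moi) infects cells exposed to compound; seeding density 1,000 cells/well with 4 h settling beforehand. Luminescence, 15 sec read, taken 44 h post-infection following a 15 min RT substrate incubation.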
Pf growth 48h: Primary qHTS for delayed death inhibitors of the malarial parasite plastid, 48 hour incubation; P. falciparum luciferase growth in erythrocytes, 48 h; Potency, µM (highest dose often 28.7 µM), most hits filed as inhibitors; 5.9% of 310,000 active; AID 504832, 2011
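Luciferase-expressing parasites in RBCs, 2% Hct / 0.1% parasitemia final; RPMI 1640 + 0.5% Albumax; 37 C, 5% CO2, one generation; luminescence read-out, lower signal = inhibition.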
Vaccinia Venus: qHTS for Stage-Specific Inhibitors of Vaccinia Orthopoxvirus: Venus Reporter Primary qHTS; 0.46% of 330,000 active; Vaccinia virus Venus reporter expression, fluorescence; AID 720580, 2013; Potency, µM (series often up to 36.5 µM), usual class: inhibitors; calls by dose curve; tested in A549 cells; note: nearly all actives have a fitted effect of over 30% in size
VACV mCherry inh: qHTS for Stage-Specific Inhibitors of Vaccinia Orthopoxvirus: mCherry Reporter Primary qHTS; Vaccinia virus mCherry reporter infection, fluorescence; Potency, µM (doses to about 36.5 µM), usual class: inhibitors; 0.63% of 310,000 active; calls by dose curve; tested in A549 cells; note: nearly all actives have a fitted effect of over 35% in size
A number is an active result. Unless noted, calls come from the whole dose curve; as a rule, active = well fitted inhibition curve with a large enough effect; inconclusive = small, poorly fitted or top-dose-only effect, or another doubt; inactive = no such curve, though single readings can be large or run the other way.

CC(C)COC(=O)N1CCCC1C(=O)Nc1nccs1 (configuration not stated) was read as NS1 function inh inactive, HCV inh inactive, Pf growth 48h inactive, Vaccinia Venus inactive and VACV mCherry inh inactive.
`CCOC(=O)N1CCN(c2c(NCCCN3CCCCCC3)c(=O)c2=O)CC1` gave Pf growth 96h 10.4µM, NS1 function inh inactive, HCV inh inactive, Vaccinia Venus inactive and VACV mCherry inh inactive.
Screening C=CCNC1=C2C[C@@H](C)C[C@H](OC)[C@H](O)[C@@H](C)/C=C(\C)[C@H](OC(N)=O)[C@@H](OC)/C=C\C=C(/C)C(=O)NC(=CC1=O)C2=O returned Pf growth 96h 11µM and Pf growth 48h 0.6µM.
`CCOc1ccc(NC(=O)C2CCCN(S(=O)(=O)c3cnc[nH]3)C2)cc1` (configuration not stated) gave Pf growth 96h inactive, NS1 function inh inactive, HCV inh inactive, Pf growth 48h inactive, Vaccinia Venus inactive and VACV mCherry inh inactive.
For COC(=O)[C@@H]1C[C@H](NC(=O)c2cc(C(F)(F)F)ccc2Cl)CN1Cc1cccc(O)c1 the results were Vaccinia Venus inactive and VACV mCherry inh inactive.
`CC(C)=CCC/C(C)=C/CCC(C)NCCN1CCNCC1` (configuration not stated) gave Pf growth 96h inconclusive, NS1 function inh inactive and Pf growth 48h 13.1µM.
CCc1ccc(NC(=O)CN2C(=O)CCSc3ccccc32)cc1 was read as Vaccinia Venus inconclusive and VACV mCherry inh inactive.
Screening COc1ccc(CCNC(=O)CSc2nn(-c3ccccc3)c(=S)s2)cc1OC returned Pf growth 96h inconclusive, NS1 function inh inactive, HCV inh inconclusive, Pf growth 48h 10µM, Vaccinia Venus inactive and VACV mCherry inh inactive.
For CCOC(=O)c1cnc(-n2nc(C)cc2C)nc1Nc1ccc(C)cc1 the results were Pf growth 96h inconclusive, NS1 function inh inactive, HCV inh inactive, Pf growth 48h inconclusive, Vaccinia Venus inactive and VACV mCherry inh inactive.
Screening COCCNC(=O)c1onc(CSc2cc(C)cc(C)c2)c1C(=O)O returned Pf growth 96h inactive, NS1 function inh inactive, HCV inh inactive, Pf growth 48h inactive, Vaccinia Venus inactive and VACV mCherry inh inactive.
COc1ccc(C(C(=O)NCc2ccccc2)N(Cc2cccnc2)C(=O)c2snc(C(N)=O)c2N)cc1OC (configuration not stated) was read as Pf growth 96h inactive, NS1 function inh inactive, HCV inh inactive, Pf growth 48h inconclusive, Vaccinia Venus inactive and VACV mCherry inh inactive.
Screening CC(C)(C)OC(=O)C[C@H]1C/C=C\C[C@@H](CC(=O)N[C@@H](CO)Cc2ccccc2)C(=O)NCCOC1=O returned HCV inh inactive, Vaccinia Venus inactive and VACV mCherry inh inactive.
O=C(COC(=O)c1cc(S(=O)(=O)N2CCOCC2)ccc1F)c1ccccc1 was read as HCV inh inactive.
Screening CCN1CCN(C(=O)c2ccc3c(c2)N(Cc2ccccc2F)C(=O)c2ccccc2S3(=O)=O)CC1 returned Pf growth 96h inactive, NS1 function inh inactive, HCV inh inconclusive, Pf growth 48h inconclusive, Vaccinia Venus inactive and VACV mCherry inh inactive.
O=C(c1ccc(CS(=O)(=O)c2ccc(Br)cc2)o1)N1CCCC1 was read as Pf growth 96h 7.4µM, NS1 function inh inactive, HCV inh inconclusive, Vaccinia Venus inactive and VACV mCherry inh inactive.
`CCC1C(c2cc(OC)c(OC)c(OC)c2)c2cc3c(cc2OC1N1CCCC1)OCO3` (configuration not stated) gave HCV inh inconclusive, Vaccinia Venus inconclusive and VACV mCherry inh inactive.
For OC(CNCC1(N2CCCCC2)CCCCC1)COc1ccc(Cl)cc1Cl (configuration not stated) the results were Pf growth 96h inconclusive, HCV inh inactive, Pf growth 48h 3.29µM, Vaccinia Venus inactive and VACV mCherry inh inactive.
Screening N#CC1=C(N)S[C@@H](C(=O)c2ccc(F)cc2)[C@@H]1c1cccs1 returned Pf growth 96h inactive, NS1 function inh inactive, HCV inh inactive and Pf growth 48h inactive.
For CN(CCOc1ccc(C=C2C(=O)NC(=O)NC2=O)cc1)c1ccccn1 the results were Pf growth 96h inactive, HCV inh inactive, Pf growth 48h inactive, Vaccinia Venus inactive and VACV mCherry inh inactive.

Compound activity from PubChem BioAssay.
